Results as given in PubChem BioAssay.
Values without a mark were called inactive. For part of these data: Results with a measured potency or affinity are listed apart. Activity calls are given as the source filed them. Unless noted, how the calls were made is not given here.

How the values were obtained:
[1] = antimalarial activity against Dd2 strain (AID 2302;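 active means growth inhibition above 50% at the single 2 µM test dose, taken to imply half-maximal potency below 2 µM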;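 further: 0% = DMSO untreated growth and 100% = chloroquine plus artemisinin killed control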); conditions: P. falciparum Dd2 in RBCs, LDH growth readout, 72 h; at 2 µM; stronger effect = higher value
[2] = human hepatoma cell viability loss – ATP luminescence, cytotoxicity control for P. falciparum antimalarial project, primary screen (AID 2303;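 active means inhibition above 50%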;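 further: 0% = DMSO wells and 100% = digitonin-killed cells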); conditions: HepG2 viability, 24-48 h, at 10 µM, stronger effect = higher value
[3] = molecular target: L-lactate dehydrogenase (Plasmodium falciparum (isolate CDC / Honduras)) (UniProt Q27743); assay: PfLDH activity inhibition – cell lysate, 3D7 strain, counter-screen for P. falciparum growth inhibition project (AID 2304);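 further: 0% = vehicle and 100% = reference inhibitor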; conditions: P. falciparum 3D7 crude extract, LDH APAD/NBT absorbance; at 2 µM; stronger effect = higher value
[4] = inhibition of 3D7 malaria parasite growth – strain 3D7 (AID 2306);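 further: 0% = DMSO wells and 100% = chloroquine plus artemisinin control wells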; conditions: P. falciparum 3D7 erythrocytic growth, LDH absorbance, 72 h; at 2 µM; stronger effect = higher value
[5] = molecular target: Calcium-dependent protein kinase 1 (Plasmodium falciparum (isolate 3D7)) (UniProt P62344); assay: PfCDPK1 kinase inhibitors, biochemical, TCAMS library (AID 1159585; cut-off not given, nearly all actives have IC50 up to about 0.98 µM;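 further: inhibitors leave more ATP so luminescence rises with inhibition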); conditions: recombinant PfCDPK1, Kinase-Glo ATP depletion luminescence
[6] = molecular target: Plasmodium falciparum protein kinase 6 (PK6, PF3D7_1337100) (UniProt Q8IDW1); assay: PfPK6 kinase inhibitors, biochemical, TCAMS library (AID 1159586); conditions: recombinant PfPK6, Kinase-Glo ATP depletion luminescence
[7] = molecular target: Protein kinase 7 (PK7), Plasmodium falciparum 3D7 (PF3D7_0213400) (UniProt Q7YTF7); assay: inhibition of Plasmodium PK7 catalytic activity – biochemical, TCAMS antimalarial set, Kinase-Glo luminescence (AID 1159587); conditions: recombinant PfPK7, Kinase-Glo ATP depletion luminescence
[8] = molecular target: Calcium-dependent protein kinase 4 (Plasmodium falciparum (isolate 3D7)) (UniProt Q8IBS5); assay: PfCDPK4 kinase inhibitors, biochemical, TCAMS library (AID 1159588; cut-off not given, nearly all actives have IC50 up to about 0.91 µM); conditions: recombinant PfCDPK4, Kinase-Glo ATP depletion luminescence
Calcium-dependent protein kinase 4 (Plasmodium falciparum (isolate 3D7)), sequence (Q8IBS5 whole entry, looked up): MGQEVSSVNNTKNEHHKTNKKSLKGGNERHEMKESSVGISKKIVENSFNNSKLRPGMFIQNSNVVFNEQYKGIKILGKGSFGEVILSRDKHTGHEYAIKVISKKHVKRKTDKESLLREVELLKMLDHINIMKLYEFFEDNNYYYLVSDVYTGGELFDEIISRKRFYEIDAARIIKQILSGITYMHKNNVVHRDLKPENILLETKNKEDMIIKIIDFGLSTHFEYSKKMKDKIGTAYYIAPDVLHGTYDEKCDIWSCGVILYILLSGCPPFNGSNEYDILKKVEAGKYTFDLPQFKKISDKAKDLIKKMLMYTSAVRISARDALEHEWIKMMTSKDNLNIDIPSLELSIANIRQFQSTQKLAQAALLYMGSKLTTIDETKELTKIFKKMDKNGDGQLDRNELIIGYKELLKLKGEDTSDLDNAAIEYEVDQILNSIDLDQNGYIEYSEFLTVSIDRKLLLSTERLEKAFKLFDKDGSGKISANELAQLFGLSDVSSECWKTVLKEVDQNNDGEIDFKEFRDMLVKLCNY

Calcium-dependent protein kinase 1 (Plasmodium falciparum (isolate 3D7)), sequence (P62344 whole entry, looked up): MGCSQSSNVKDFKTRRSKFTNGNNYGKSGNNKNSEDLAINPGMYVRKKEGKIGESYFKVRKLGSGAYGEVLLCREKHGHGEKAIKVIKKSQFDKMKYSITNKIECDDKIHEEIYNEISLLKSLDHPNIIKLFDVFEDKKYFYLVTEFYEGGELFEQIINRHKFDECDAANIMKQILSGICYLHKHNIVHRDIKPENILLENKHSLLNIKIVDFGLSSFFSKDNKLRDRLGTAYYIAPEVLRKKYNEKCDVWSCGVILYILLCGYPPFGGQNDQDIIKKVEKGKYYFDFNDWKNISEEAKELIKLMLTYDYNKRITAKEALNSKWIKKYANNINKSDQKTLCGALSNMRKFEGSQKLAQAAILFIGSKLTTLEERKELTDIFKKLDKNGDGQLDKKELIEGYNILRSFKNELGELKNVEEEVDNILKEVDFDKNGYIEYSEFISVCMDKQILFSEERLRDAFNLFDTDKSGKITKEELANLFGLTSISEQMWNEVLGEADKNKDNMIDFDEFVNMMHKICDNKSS
Plasmodium falciparum protein kinase 6 (PK6, PF3D7_1337100), sequence (Q8IDW1 1-305): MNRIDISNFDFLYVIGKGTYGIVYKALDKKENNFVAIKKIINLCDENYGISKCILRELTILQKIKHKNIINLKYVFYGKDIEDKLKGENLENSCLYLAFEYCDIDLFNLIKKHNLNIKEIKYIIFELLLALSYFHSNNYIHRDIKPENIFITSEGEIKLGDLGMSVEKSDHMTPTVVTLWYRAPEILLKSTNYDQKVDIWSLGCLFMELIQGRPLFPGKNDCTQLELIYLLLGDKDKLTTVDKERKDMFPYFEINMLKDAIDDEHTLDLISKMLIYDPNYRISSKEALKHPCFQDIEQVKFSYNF
Protein kinase 7 (PK7), Plasmodium falciparum 3D7 (PF3D7_0213400), sequence (Q7YTF7 1-343): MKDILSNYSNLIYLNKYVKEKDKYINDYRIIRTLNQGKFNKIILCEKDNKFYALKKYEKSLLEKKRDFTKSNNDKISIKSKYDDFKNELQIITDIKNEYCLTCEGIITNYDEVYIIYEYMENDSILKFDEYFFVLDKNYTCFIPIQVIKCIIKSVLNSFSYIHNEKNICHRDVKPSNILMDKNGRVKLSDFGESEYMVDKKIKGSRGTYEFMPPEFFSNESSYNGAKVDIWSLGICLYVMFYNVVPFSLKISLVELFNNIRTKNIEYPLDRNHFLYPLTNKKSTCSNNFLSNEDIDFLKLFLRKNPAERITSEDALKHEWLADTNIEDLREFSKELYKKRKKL
L-lactate dehydrogenase (Plasmodium falciparum (isolate CDC / Honduras)), sequence (Q27743 whole entry, looked up): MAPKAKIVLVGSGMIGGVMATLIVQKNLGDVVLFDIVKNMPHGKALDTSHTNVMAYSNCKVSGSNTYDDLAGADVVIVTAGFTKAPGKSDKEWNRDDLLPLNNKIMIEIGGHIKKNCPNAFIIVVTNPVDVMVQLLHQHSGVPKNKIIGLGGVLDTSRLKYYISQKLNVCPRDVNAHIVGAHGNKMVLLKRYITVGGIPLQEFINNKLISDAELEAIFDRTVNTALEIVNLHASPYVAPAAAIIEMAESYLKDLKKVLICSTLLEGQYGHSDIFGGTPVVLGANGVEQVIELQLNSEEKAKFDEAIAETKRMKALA

SMILES	growth inhibition [1]	inhibition [2]	inhibition [3] [%]	growth inhibition [4]	outcome [5]	outcome [6]	outcome [7]	outcome [8]
CCn1c(C(C)C)cc2c3c(N)nc(N)nc3ccc21	-2%	67% (active)	2	92% (active)	inactive	inactive	inactive	inactive
O=[N+]([O-])c1cccc(S(=O)(=O)N2CCN(CC(O)COc3ccc(-c4ccccc4)cc3)CC2)c1 (stereo not drawn)	32%	11%	0	94% (active)	inactive	inactive	inactive	inactive
Cc1nnc2sc(-c3cccc(NC(=O)c4ccc(N5CCCCC5)c([N+](=O)[O-])c4)c3)nn12	20%	3%	-3	87% (active)	inactive	inactive	inactive	inactive
O=C(NCCCCCN1CCC(c2c[nH]c3ccccc23)CC1)Nc1ccc(Br)cc1	-4%	24%	1	91% (active)	inactive	inactive	inactive	inactive
Cc1cc(CNCCCCCNCc2cccc([N+](=O)[O-])c2)ccc1O	-2%	14%	0	98% (active)	inactive	inactive	inactive	inactive
COc1cccc2c(NN=Cc3ccccc3[N+](=O)[O-])ccnc12	43%	8%	-3	99% (active)	inactive	inactive	inactive	inactive
COc1cc2c(C3CCN(CC4CCC(NC(=O)/C=C/c5ccc(Cl)c(Cl)c5)CC4)CC3)c[nH]c2cn1 (stereo not drawn)	100% (active)	44%	-5	101% (active)	inactive	inactive	inactive	inactive
COc1cccc(Nc2nccc(NCC(O)c3ccc(C(F)(F)F)cc3)n2)c1 (stereo not drawn)	28%	14%	-4	99% (active)	inactive	inactive	inactive	inactive
CN1CCC(NCc2ccc(-c3ccc(C(F)(F)F)cc3)cc2)CC1	71% (active)	54% (active)	5	99% (active)	inactive	inactive	inactive	inactive
CCC(C)OC(=O)C1=C(C)NC2=C(C(=O)CC(c3ccc(OC)c(OC)c3)C2)C1c1cccc(O)c1 (stereo not drawn)	98% (active)	-8%	0	100% (active)	inactive	inactive	inactive	inactive
NC(N)=NCCCN(Cc1ccccc1)c1ccc(Cl)cc1	98% (active)	-9%	-7	100% (active)	inactive	inactive	inactive	inactive
CCc1cn2c3c(cc(C(=O)N[C@@H](Cc4ccccc4)[C@H](O)CNCC(C)C)cc13)N(C)S(=O)(=O)CC2	99% (active)	-1%	-6	98% (active)	inactive	inactive	inactive	inactive
COc1ccc(Nc2ncc3c(-c4cccc(NC(=O)c5ccc(N)cc5)c4)c[nH]c3n2)cc1OC	31%	83% (active)	-3	84% (active)	inactive	inactive	inactive	inactive
COc1cc(NC(=O)c2c(-c3c(Cl)cccc3Cl)noc2C)c(OC)cc1Cl	67% (active)	4%	0	85% (active)	inactive	inactive	inactive	inactive
CCOc1ccccc1CCNCC1CCN(CC2CCCCC2)CC1	59% (active)	35%	-1	84% (active)	inactive	inactive	inactive	inactive
CS(=O)(=O)c1ccc2nc(-c3cc(-c4ccc(OCCN5CCOCC5)cc4)cnc3N)[nH]c2c1	99% (active)	43%	-4	100% (active)	inactive	inactive	inactive	inactive
Cc1cccc2[nH]c(-c3ccc(-c4ccc(CNCC(C)C)cc4)cc3)nc12	90% (active)	14%	-1	100% (active)	inactive	inactive	inactive	inactive
CN1CCCN(c2ccnc3cc4c(cc23)N(C(=O)c2ccc(C(F)(F)F)cc2)CC4)CC1	63% (active)	10%	1	101% (active)	inactive	inactive	inactive	inactive
CC(=NN=C(N)N)c1ccc2ccc3ccccc3c2c1	23%	14%	-7	97% (active)	inactive	inactive	inactive	inactive
COc1cc2nc(N3CCC(CNC(=O)c4ccc(-c5cccc(C#N)c5)cc4)CC3)nc(N)c2cc1OC	100% (active)	18%	6	100% (active)	inactive	inactive	inactive	inactive
O=c1cc(NCCCNC2CCOc3c(I)cc(Cl)cc32)[nH]c2ccccc12 (stereo not drawn)	48%	-10%	-1	96% (active)	inactive	inactive	inactive	inactive
